Assay results reported in PubChem BioAssay AID504834 (National Center for Advancing Translational Sciences (NCATS), 2011).
Hit rate of the full screen: of about 320,000 compounds, about 22,000 (6.9%) were called active. Another 27% or so got no clear call; they are omitted. Calls follow the shape of the dose curve; as a rule, active = well fitted inhibition curve with a large enough effect; inconclusive = small, poorly fitted or top-dose-only effect, or another doubt; inactive = no such curve, though single readings can be large or run the other way. What follows is part of a selection rich in actives, with near analogues and random picks from the rest. Where a call stands in place of a potency, no number is given.

Experiment: Primary qHTS for delayed death inhibitors of the malarial parasite plastid, 96 hour incubation
Conditions: P. falciparum luciferase reporter growth; series mostly up to 28.7 µM
Description: The goal of this screen is to discover new antimalarial compounds that act by inhibiting the development of the apicoplast in the malarial parasite Plasmodium falciparum. The biochemical processes that make this organelle essential for erythrocytic stage parasites are not well understood. However, antibiotics such as azithromycin and tetracycline, which target the apicoplast translational machinery, have a potent antimalarial effect.
We have developed a cell-based assay that measures parasite growth based on the expression of an integrated copy of a firefly luciferase reporter. To detect small molecules that cause this "delayed death" phenotype, erythrocytes infected with the luciferase-expressing parasites were incubated with compounds for either one or two generations, corresponding to 48 and 96 hours, respectively. Compounds that inhibit parasite growth in the second generation, but not the first, should be enriched in antimalarials that target the apicoplast. Growth inhibition is detected by a decrease in luciferase activity.
Assay Provider: David Fidock and Eric Ekland, Columbia University
Keywords: NIH Roadmap, MLPCN, MLI, MLSMR, qHTS, NCGC, qHTS, malaria, luciferase, viability
Four microliters of infected erythrocytes (2% hematocrit, 0.05% parasitemia final concentration) in culture medium were dispensed and the plates incubated for 96 hours at 37 C in 5% CO2. Two microliters of luciferase detection reagent was added and luminescence was detected by a ViewLux (PerkinElmer) reader.
Potency is read from the fitted curve at half-maximal effect.

Compound | Potency
C/C(=N/Nc1ccc(Cl)cc1)c1cnnc(-c2ccccc2)n1 | 0.522 µM (active)
CCOC(=O)C1(Cc2ccc(O)cc2)NC(c2ccccc2F)C2C(=O)N(C)C(=O)C21 (stereo not given) | inactive
C/C(CC(=O)NCc1ccc(Cl)cc1)=N\NC(=O)COc1ccc(C)cc1Br | inactive
C/C(=N\NC(=O)Cc1ccccc1[N+](=O)[O-])c1cccnc1 | inactive
Cc1cc(C)cc(OCC(=O)OCC(=O)NC2CCCC2)c1 | inactive
Nc1nnc(SCC(=O)NCC(=O)Nc2ccc(F)c(F)c2F)s1 | inactive
Cc1nn(Cc2ccc(Cl)cc2)c(Cl)c1/C=N/NC(=O)CNc1ccccc1F | 9.28 µM (active)
COc1ccc(C(=O)NC(C)Cn2nc(C)cc2C)cc1OC1CCN(C(C)=O)CC1 (stereo not given) | inactive
Cc1ccc(NC(=O)Nc2nnc(-c3ccncc3)s2)cc1 | 9.28 µM (active)
Cn1c(N)c(C(=O)COC(=O)C23CC4CC(CC(C4)C2)C3)c(=O)n(C)c1=O | 14.7 µM (active)
COc1ccc(-n2ncc3c(SCC(=O)NNC(C)=O)ncnc32)cc1 | inactive
CCCn1c(CCNc2nc(-c3ccc(OC)cc3)cs2)nc2ccccc21 | 11.7 µM (active)
Nc1ccc(-c2nnc(-c3ccc(-c4ccccc4)cc3)o2)cc1 | inactive
CN(CC(=O)NCc1ccc2c(c1)OCO2)CC(=O)Nc1ccc(F)c(F)c1F | inactive
COC(=O)CN1C(=O)C(C)(C)Oc2ccc(C(=O)Nc3cccc(OC)c3)cc21 | inactive
CCOC(=O)c1cn(CC)c2cc(F)c(F)cc2c1=O | inactive
O=C(CCC(=O)n1ncc2ccccc21)NCc1ccccc1Cl | inactive
O=C(Cn1nc([N+](=O)[O-])nc1Br)NC1CCCCC1 | inactive
COc1ccc(C(=O)NC(=S)Nc2ccc(N3CCCC3)cc2)cc1OC | inactive
COc1ccc(C(=O)Nc2ccccc2C(=O)NCc2ccco2)cc1 | inactive
COc1ccc2c(C)c(CCC(=O)NC3CC3)c(=O)oc2c1C | 4.15 µM (active)
Cc1cc(C)cc(N(CC(=O)NC2CCCC2)C(=O)CCC(=O)Nc2nccs2)c1 | inactive
COc1ccccc1NC1=NC(c2ccc(Cl)cc2)N=C(N)N1 (stereo not given) | 0.928 µM (active)
CCOC(=O)c1ccccc1NC(=O)COC(=O)CCC(=O)N1CCOCC1 | inactive
COc1ccc(N=C(C)c2sc3ccccc3c2O)cc1 | inactive
COc1cccc(-c2cccc(NC(=O)C3CCN(C4CCC4)CC3)c2)c1 | inactive
Cc1cc(C)cc(NC(=O)CCN2C(=O)c3ccccc3C2=O)c1 | inactive

Compound | Potency
COc1ccc(C(=O)N2CCC(C(=O)Nc3ccc(C)cc3)CC2)cc1 | inactive
O=C(c1ccc(-n2cnnn2)cc1)N1CCN(C(c2ccccc2)c2ccccc2)CC1 | 4.65 µM (active)
CCOC(=O)c1[nH]c2c(c1C)C(=O)CC(c1ccc(N(C)C)cc1)C2 (stereo not given) | inactive
O=C(Nc1cc(S(=O)(=O)N2CCOCC2)ccc1OCC(F)(F)F)c1ccc(N2CCCC2=O)cc1 | inactive
CSc1nc2ccc(S(=O)(=O)N3CCc4ccccc43)cc2s1 | inactive
Nc1ccc2nn(-c3ccc(Cl)cc3)nc2c1 | inactive
CN(C(=O)COC(=O)CNC(=O)C12CC3CC(CC(C3)C1)C2)c1ccccc1 | inactive
COc1ccc(S(=O)(=O)N2CCN(C(=O)c3cccs3)CC2)cc1OC | inactive
Cc1c(C(=O)N2CCCc3ccccc32)sc2nc(-c3ccccc3)cn12 | inactive
COc1cc(C(=O)NCC(c2ccco2)N2CCCC2)ccc1OCc1ccccc1 (stereo not given) | 2.62 µM (active)
COc1ccc2nc(/N=C(\N)NC(=O)Nc3ccccc3)nc(C)c2c1 | inactive
CCOc1ccc(CNC(=O)CCC(=O)N2CCSc3ccccc32)cc1 | inactive
CCCOC(=O)c1[nH]c2c(c1C)C(=O)CC(c1cc(OC)c(OC)c(OC)c1)C2 (stereo not given) | 11.7 µM (active)
CCOC(=O)c1nc(C)n(-c2ccc(Cl)cc2Cl)n1 | inactive
CCC(C)(C)n1nnnc1C(c1ccc(OC)c(OC)c1)N1CCN(C(=O)c2ccco2)CC1 (stereo not given) | inactive
N#Cc1cccc(CSc2ncnc(N)n2)c1 | inactive
Cc1cc(NC(=O)C(C)SCC(=O)Nc2ccccc2N2CCCCC2)no1 (stereo not given) | 9.28 µM (active)
Cc1ccc(S(=O)(=O)CC(=O)Nc2sc(C)c(C)c2C(N)=O)cc1 | inactive
O=C(N/N=C/c1cccnc1)c1cc2ccccc2cc1O | inactive
O=C(CN1CCOCC1)Nc1cc(Cl)ccc1Cl | inactive
CC1CCN(C(=O)COC(=O)c2cc(S(=O)(=O)N3CCOCC3)ccc2Cl)CC1 | inactive
CCOC(=O)N1CCN(C(=O)c2ccc3c(=O)n(CCc4ccc(OC)c(OC)c4)c(=O)[nH]c3c2)CC1 | 2.62 µM (active)
O=C(Nc1ccccc1)C1CC(=O)n2c(nc3ccccc32)N1 (stereo not given) | inactive
C=CCOc1ccc(/C=C/C(=O)OCC(=O)NC2CCCCCC2)cc1 | inactive
O=C(COC(=O)c1cccs1)NCc1cccs1 | inactive
CCOC(=O)c1c(NC(=S)Nc2ccccc2C)sc2c1CCC2 | inactive
CCOC(=O)Cn1c(SC)nc2sc3c(c2c1=O)CC(C)(C)OC3 | inactive

Compound | Potency
NC(=O)c1ccsc1NC(=O)COC(=O)Cc1n[nH]c(=O)c2ccccc12 | inactive
Cc1ccc(OCC(=O)Nc2ccccc2C(=O)NC2CC2)cc1 | inactive
NS(=O)(=O)c1ccc(NC(=S)N2CCCC2)cc1 | inactive
Cc1ccc(NC(=O)COc2ccc(/C=C3/NC(=O)NC3=O)cc2)cc1 | inactive
Cc1ccc(S(=O)(=O)NC(=O)c2cccc(C)c2)cc1 | inactive
Cc1nc2ccccc2c(=O)n1NC(=O)c1ccccc1 | inactive
Cc1ccc(CC2CC(=O)N(c3cc(C)ccc3C)C2=O)cc1 (stereo not given) | inactive
CN1CCN(Cc2c(C(=O)N3CCc4ccccc4C3)nc3ccc(Cl)cn23)CC1 | inactive
COc1ccc(/C(C)=N\NC(=O)c2ccc(-c3ccccc3)cc2)c(F)c1 | 10.4 µM (active)
CSc1ccc(-c2c(C#N)c(N)nc3c2c(C)nn3-c2ccccc2)cc1 | 2.08 µM (active)
COCCCNC(=S)N1CCN(c2nc(-c3cccc(OC)c3)cs2)CC1 | inactive
COc1ccc(/C=C(\C#N)C(=O)NCCCn2ccnc2)cc1 | inactive
O=C(NCc1ccc(Cl)cc1)NCc1ccc(Cl)cc1 | inactive
O=C(c1ccc(Cn2cc([N+](=O)[O-])cn2)o1)N1CCCC1 | inactive
COc1ccc(Nc2ncnc3ccc(Br)cc23)c(OC)c1 | inactive
COc1ccccc1C(=O)COC(=O)CNS(=O)(=O)c1ccc(NC(C)=O)cc1 | inactive
O=S(=O)(Nc1n[nH]c(C(F)(F)F)n1)c1ccccc1 | inactive
Cc1cccc(NC(=O)Nc2cccc(Oc3c(F)c(F)c(F)c(F)c3F)c2)c1 | 2.08 µM (active)
O=C(COC(=O)c1ncc(Cl)c(Cl)c1Cl)NCc1cccs1 | inactive
CCOC(=O)N1CCC(NC(=O)CCc2ccccc2)CC1 | inactive
Nc1nnc(SCC(=O)NC2CCCc3ccccc32)s1 (stereo not given) | inactive
N/C(=N\OC(=O)/C=C/c1ccccc1)c1ccc(Br)cc1 | inactive
COc1ccccc1C(=O)N/C(=C/c1ccco1)C(=O)Nc1ccc(C(=O)O)cc1 | inactive
CCCc1cc(=O)[nH]c(SCC(=O)c2c(N)n(CC(C)C)c(=O)n(C)c2=O)n1 | inactive
COc1ccc(NC2CCCN(C(=O)c3ccncc3)C2)cc1 (stereo not given) | inactive
N#Cc1nc(Cc2cccc3ccccc23)oc1NCc1ccc2c(c1)OCO2 | 14.7 µM (active)
CC1CCC(NC(=O)CNC(=O)c2ccc3ccccc3c2)CC1 (stereo not given) | inactive

Compound | Potency
S=C(NCCC1=CCCCC1)Nc1ccccc1 | 0.586 µM (active)
O=C(NCc1ccco1)/C(=C\c1cccc([N+](=O)[O-])c1)NC(=O)c1ccco1 | inactive
c1ccc2c(c1)CSc1sccc1C2=C1CCNCC1 | 10.4 µM (active)
Cc1ccc(CN2CC(C(=O)NNC(=O)Cn3ccc(C(F)(F)F)n3)CC2=O)cc1 (stereo not given) | inactive
CCOC(=O)c1c(NC(=O)c2ccc(N3CCOCC3)c([N+](=O)[O-])c2)sc(C)c1C | inactive
COC(=O)c1ccc(CN2C(=O)NC(c3ccccc3)(c3ccccc3)C2=O)o1 | inactive
COc1cccc(/C=N/Nc2ccc(Cl)nn2)c1 | inactive
O=c1ccc2cc(S(=O)(=O)NCCCc3ccccc3)ccc2[nH]1 | inactive
COc1cc2c(cc1OC)CC(=O)N(CCCN(C)C[C@H]1Cc3cc(OC)c(OC)cc31)CC2 | inactive
O=C(OCc1ccc([N+](=O)[O-])cc1)C1CC(=O)N(Cc2ccccc2Cl)C1 (stereo not given) | inactive
COCCN(C(=O)COC(=O)Cc1cccc(OC)c1)c1c(N)n(Cc2ccccc2)c(=O)[nH]c1=O | inactive
Cc1ccc(Oc2nc(-c3ccccn3)nc3ccccc23)cc1 | 5.86 µM (active)
COC(=O)c1ccc(COC(=O)CNC(=O)c2cccc(OC)c2)o1 | inactive
CCCC1=Nc2cc(C(=O)NCc3ccco3)ccc2Sc2ccccc21 | 2.94 µM (active)
CC(Sc1nnc(-c2ccccc2F)n1C1CC1)C(N)=O (stereo not given) | inactive
CCOC(=O)c1c(N)nn(C(=O)c2ccccc2)c1-c1ccccc1 | inactive
Cc1ccccc1OCCC(=O)OCC(=O)NCCc1ccc(S(N)(=O)=O)cc1 | inactive
COc1ccc(-n2c(=O)[nH]c3cc(C(=O)NCCc4ccc(OC)c(OC)c4)ccc3c2=O)c(OC)c1 | inactive
COc1ccc(NC(=O)COC(=O)c2n[nH]c3ccccc23)c(OC)c1 | inactive
CCC1CCCCN1C(=O)CSc1nc(C)cc(C)n1 (stereo not given) | inactive
S=C(NCc1ccc(Cl)cc1)NC12CC3CC(CC(C3)C1)C2 | 11.7 µM (active)
COc1ccc(N2CCN(S(=O)(=O)c3ccc4c(c3)NC(=O)C(C)C(=O)N4)CC2)cc1 (stereo not given) | inactive
CCC(CC)C(=O)Nc1c2c(nn1-c1ccc(C)cc1)CS(=O)(=O)C2 | inactive
CCc1nc2ccccc2c(C(=O)NCc2ccc(OC)cc2)c1C | inactive
